Among the test systems are T-47D breast; BT-549 breast; MDA-MB-435 melanoma; SW-620 colon; MCF7 breast; HCT-116 colon; KM12 colon; MDA-MB-468 breast; HCC-2998 colon.
Common to all, as to assay: NCI-60 one-dose screen, 48 h (100 = growth as untreated, 0 = no growth, -100 = all killed)
What all share (conditions): 10 µM unless noted

In PubChem BioAssay (NCI) one finds growth data, which are given here for 15 compounds.

SMILES strings stand for the structures. Values joined by “and” are separate entries in the source; they are usually repeats but may differ in a detail not shown here. Equal entries are not always repeated. Compounds without any hit were thinned out: in the full panel of roughly 83,000, 20% have a hit.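 Single-dose data. Exposure time 48 hours. Values below 10 considered active.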 Active and inactive are the calls of the source.

As for `COc1ccc(-c2cc(C(=O)N=Nc3c(O)[nH]c4ccc(Cl)cc34)c3ccccc3n2)cc1`, the growth was 102% (inactive) in the test with T-47D breast; 107% (inactive) with BT-549 breast; 44.4% (inactive) in the test with MDA-MB-435 melanoma; 7.42% (active) in the test with SW-620 colon; 19.2% (inactive) in the test on MCF7 breast; 65.6% (inactive) with HCT-116 colon. For the same compound, the growth is 28% (inactive) in the test with KM12 colon and 74.9% (inactive) in the test with MDA-MB-468 breast.

Turning to `CC1=NN(C2=NC(=O)C(CC(=O)Nc3ccccc3C(F)(F)F)S2)C(c2ccc(N(C)C)cc2)C1` (stereo not drawn), the growth is 48% (inactive) in the test on T-47D breast; 52.7% (inactive) in the test with BT-549 breast; -26.5% (active) in the test with MDA-MB-435 melanoma; 60.5% (inactive) in the test on SW-620 colon; 23.4% (inactive) in the test on MCF7 breast; 30.1% (inactive) in the test with HCT-116 colon. Besides, the growth in the test with HCC-2998 colon is 66.2% (inactive); in the test with KM12 colon, 39% (inactive); with MDA-MB-468 breast, 3.34% (active).

In the case of `O=C(CCl)Nc1ccc(C(=O)/C=C/c2cc3ccccc3nc2Cl)cc1`, the growth in the test on T-47D breast is -46.9% (active) and 51.1% (inactive); with BT-549 breast, -82.4% (active) and 45.6% (inactive); in the test with MDA-MB-435 melanoma, -54.9% (active) and 52.1% (inactive); in the test on SW-620 colon, -78.3% (active) and 48.9% (inactive); with MCF7 breast, -57.1% (active) and 24.9% (inactive); in the test on HCT-116 colon, 8.67% (active) and 39.7% (inactive). For the same compound, the growth with KM12 colon is -68.6% (active) and 22.5% (inactive); in the test on MDA-MB-468 breast it was -82.5% (active) and 54.9% (inactive).

In the case of `COc1ccc2[nH]c(=O)c(CSc3ccccc3Nc3nccc(-c4ccc(C(F)(F)F)cc4)n3)cc2c1`, the growth with T-47D breast is 11.3% (inactive); with BT-549 breast, -10.4% (active); in the test with MDA-MB-435 melanoma it was 32.3% (inactive); with SW-620 colon, 17.5% (inactive); in the test on MCF7 breast, -17.5% (active); with HCT-116 colon it was -8.91% (active). For the same compound, the figures for the growth in the test with KM12 colon and with MDA-MB-468 breast were 29.2% (inactive) and 13.6% (inactive), respectively.

`COc1ccc(-c2cc(-c3cc(C(C)C)c(O)cc3C)nn2-c2ccc(S(N)(=O)=O)cc2)cc1`: the growth with T-47D breast is 12.7% (inactive); in the test with BT-549 breast, -3.73% (active); in the test on MDA-MB-435 melanoma, -58.2% (active); in the test on SW-620 colon it was 28.2% (inactive); in the test with MCF7 breast it was 11% (inactive); in the test with HCT-116 colon, 27.4% (inactive). Besides, the growth in the test with KM12 colon was 2.28% (active); with MDA-MB-468 breast, -15.9% (active).

In the case of `N/C(=N\c1nc2ccccc2s1)NC(=O)Nc1ccccc1[N+](=O)[O-]`, the growth in the test on T-47D breast is 34.1% (inactive); in the test on BT-549 breast, 10.5% (inactive); in the test on MDA-MB-435 melanoma, -45.1% (active); in the test on SW-620 colon it was 31% (inactive); with MCF7 breast, 12.8% (inactive); in the test on HCT-116 colon it was 0.0336% (active). For the same compound, the growth with KM12 colon was 1.31% (active).

For the compound `Nc1nnc(-c2cncc(Br)c2)c(-c2c[nH]c3ccc(Br)cc23)n1`, the growth with T-47D breast was 26.1% (inactive); with BT-549 breast, 47.4% (inactive); in the test with MDA-MB-435 melanoma, -14.4% (active); in the test on SW-620 colon it was 28.1% (inactive); in the test with MCF7 breast, 50.4% (inactive); in the test on HCT-116 colon, 22.9% (inactive). Further, the growth with KM12 colon is 41.4% (inactive); with MDA-MB-468 breast it was -4.92% (active).

Consider `CCCCNC(=S)Nc1ccc(OCc2nc3ccc(Cl)cc3[nH]2)cc1`, for which the growth in the test on T-47D breast is 22.2% (inactive); in the test with BT-549 breast, 31.7% (inactive); in the test with MDA-MB-435 melanoma, 29.4% (inactive); in the test with SW-620 colon it was 21.8% (inactive); in the test on MCF7 breast, 6.29% (active); in the test on HCT-116 colon, 11.2% (inactive). The growth was 3.65% (active) in the test with HCC-2998 colon, 29.3% (inactive) with KM12 colon and 3.25% (active) in the test with MDA-MB-468 breast.

Regarding `O=C(c1ccc(O)cc1)C1[C@H](c2ccc(Cl)cc2)[C@@H](c2ccccc2)NC12C(=O)Nc1ccccc12` (stereo partly drawn), the growth with T-47D breast is 11.7% (inactive); in the test on BT-549 breast it was -50.7% (active); in the test on MDA-MB-435 melanoma, -34% (active); with SW-620 colon, -12.7% (active); with MCF7 breast, -6.29% (active); in the test on HCT-116 colon, -76.8% (active). Besides, the growth in the test with KM12 colon was -13.7% (active); in the test with MDA-MB-468 breast, -45.2% (active).

Regarding `COc1cc(C2CC(c3ccc(S(=O)(=O)NCCNc4nc(N(C)C)nc(N5CCOCC5)n4)cc3)=Nc3c(N)nc(N)nc3N2)cc(OC)c1OC` (stereo not drawn), the growth in the test on T-47D breast is 95% (inactive); in the test with BT-549 breast it was 95.2% (inactive); in the test on MDA-MB-435 melanoma it was 104% (inactive); with SW-620 colon, 99% (inactive); in the test on MCF7 breast, 95.1% (inactive); with HCT-116 colon, 90% (inactive). The figures for the growth in the test with HCC-2998 colon, in the test on KM12 colon and in the test on MDA-MB-468 breast were 109% (inactive), 100% (inactive) and 95.4% (inactive), respectively.

As for `CCOc1ccccc1[C@H]1C(C(=O)c2ccc(Cl)cc2)C2(N[C@@H]1c1ccccc1)C(=O)Nc1ccccc12` (stereo partly drawn), the growth is 10% (inactive) in the test with T-47D breast; -35% (active) with BT-549 breast; -28.3% (active) in the test on MDA-MB-435 melanoma; 21% (inactive) in the test on SW-620 colon; -9.52% (active) with MCF7 breast; 3.88% (active) in the test with HCT-116 colon. Besides, the growth with KM12 colon is 12.4% (inactive); in the test with MDA-MB-468 breast it was -31.1% (active).

For `CCCn1c(NC(=O)c2cccc(C(N)=O)c2)nc2cc(CN3CCCCC3)ccc21`, the growth with T-47D breast is 86.6% (inactive); with BT-549 breast, -10.8% (active); with MDA-MB-435 melanoma, 101% (inactive); in the test with SW-620 colon, 113% (inactive); in the test with MCF7 breast, 71.5% (inactive); with HCT-116 colon, 5.91% (active). In addition, the figures for the growth with KM12 colon and with MDA-MB-468 breast were 22.8% (inactive) and 82.5% (inactive), respectively.

As to `NNc1ncnc2sc3c(c12)CCN(Cc1ccccc1)C3`, the growth with T-47D breast is 24.8% (inactive); with BT-549 breast, 55% (inactive); with MDA-MB-435 melanoma it was 77.7% (inactive); in the test with SW-620 colon it was 46.6% (inactive); in the test on MCF7 breast, 9.55% (active); with HCT-116 colon, 42.6% (inactive). In addition, the results for the growth in the test with KM12 colon and with MDA-MB-468 breast were 53.8% (inactive) and 13.2% (inactive), respectively.

For the compound `COc1cc(C2CC(c3cc(OC)c(OC)c(OC)c3)=Nc3c(N)nc(N)nc3N2)ccc1Oc1nc(Nc2ccc(F)cc2)nc(N(C)C)n1` (stereo not drawn), the growth with T-47D breast is 65.8% (inactive); in the test on BT-549 breast it was 74.7% (inactive); in the test with MDA-MB-435 melanoma it was 66.4% (inactive); with SW-620 colon it was 50.7% (inactive); in the test with MCF7 breast, 23.4% (inactive); in the test on HCT-116 colon, 22.9% (inactive). Moreover, the growth in the test with HCC-2998 colon is 36.8% (inactive); in the test on KM12 colon, 42.9% (inactive); with MDA-MB-468 breast, -22.6% (active).

As for `Cc1nn(-c2ccccc2)c2nc(C)n(C(=O)N/N=C/c3ccccc3)c(=O)c12`, the growth in the test on T-47D breast is 90.6% (inactive); in the test on BT-549 breast, 101% (inactive); with MDA-MB-435 melanoma, 102% (inactive); in the test on SW-620 colon, 101% (inactive); with MCF7 breast, 92.9% (inactive); in the test on HCT-116 colon, 102% (inactive). Further, the growth is 99.4% (inactive) in the test with KM12 colon and 115% (inactive) with MDA-MB-468 breast.
